Screening results: PubChem, Broad Institute
A selection follows.
aSyn UTR act: Activators working through SNCA 5'UTR binding (MLPCN) | alpha-synuclein 5'UTR reporter, activators screen | activity score, % (tested at 7.5 µM), hits read low | 7.1% of 300,000 active; in the data active = activity score below about -60%
An asterisk follows results filed as active.

SMILES | aSyn UTR act
COc1cc(C(=O)Nc2nc3ccccc3[nH]2)ccc1OC(F)F | -233.3*
Cc1ccc(-c2nc3cc(C)ccc3o2)cc1 | 72.5
CCOc1ccc(-c2c(=O)n(OCc3ccc([N+](=O)[O-])cc3)c3ccccc3[n+]2[O-])cc1 | -177.9*
O=C(CSc1nnc(-c2ccc(F)cc2)o1)N1CCCCC1 | -88.2*
C/C(N)=C(/C#N)C(=O)CSc1nnc(-c2ccc(OC(F)F)cc2)o1 | -204.3*
Cc1cc(=O)oc2cc(NC(=O)c3cccc(F)c3)ccc12 | -151.9*
CN(C)S(=O)(=O)c1ccc(NC(=O)c2cc3ccccc3o2)cc1 | -110.3*
CCCCc1ccc(NC(=O)CC(C)(C)C)cc1 | -158.8*
Cc1ccc(/C=C\c2nccc3c2[nH]c2ccccc23)cc1 | -124.8*
O=C(Nc1ccc2c(c1)OCO2)c1c(Cl)nc2sccn12 | -205.5*
Cc1cccc(Nc2nn3c(=O)c4ccccc4nc3s2)c1 | -160.1*
CCC(C)NC(=O)c1cc2cc3ccc(OC)cc3nc2o1 (stereo not given) | -146.9*
COc1ccccc1C(=O)Nc1cccc(NC(=O)c2ccccc2OC)n1 | -112.3*
O=C(CSc1nnc(-c2ccccc2)o1)N1CCCCC1 | -74.3*
CN1CCN(C2=C(Cl)C(=O)N(Cc3ccccc3)C2=O)CC1 | -119.6*
Cc1ccc(Nc2nc(NCCO)c3ccccc3n2)cc1C | -76.0*
O=C(c1ccc(Br)cc1)c1cc([N+](=O)[O-])ccc1N1CCCCC1 | 91.5
Cc1ccc2oc(/N=C(\N)NC(=O)C(C)(C)C)nc2c1 | 96.1
O=C(Nc1ccccc1C(F)(F)F)c1cc(-c2ccco2)on1 | -126.7*
COc1ccc(-c2noc(C3CCCN(C(=O)Nc4ccccc4F)C3)n2)cc1 (stereo not given) | -114.4*
Cc1cccc(CSc2ccc(-c3ccco3)nn2)c1 | -173.5*
CCOc1ccccc1C(=O)Nc1nnc(C(C)C)s1 | -175.7*
CC(=O)Oc1ccc(-c2csc(Nc3cccc(C)n3)n2)cc1 | -250.1*
Cc1cccc(-n2cc(-c3ccc([N+](=O)[O-])cc3)[nH]c2=S)c1 | -80.2*
CCc1ccc(C(=O)NC2CCCCC2)s1 | -81.8*
SMILES | aSyn UTR act
CCOc1ccc(/C=C2\CCC(C3CCCC3)C2=O)cc1 (stereo not given) | -229.3*
C=CCn1c(COc2ccc(OC)cc2)nc2ccccc21 | -74.6*
COc1ccccc1C(NC(C)=O)c1cc(Cl)c2cccnc2c1O (stereo not given) | 67.5
Cc1ccc(/C(N)=N/OC(=O)Cc2cccs2)cc1 | -168.5*
O=C(NC(=S)NCCc1ccccn1)c1ccccc1 | -106.2*
C/C(=N\NC(=O)C1=NNC(=O)C1C)c1cccs1 (stereo not given) | -80.6*
O=C(/C=C/c1ccc2c(c1)OCO2)NCc1ccco1 | -68.1*
CCOC(=O)N/N=C/C(Cl)=C/c1ccccc1 | -127.8*
O=C(CSc1nnc(-c2ccc(C(F)(F)F)cn2)o1)Nc1ccccc1Cl | -98.0*
COC(=O)Cn1ncn2c(cc3oc(C)cc32)c1=O | -118.5*
COc1ccc(-c2coc3cc(OC)cc(O)c3c2=O)cc1 | -129.8*
COc1cc2ccccc2cc1C(=O)Nc1ccc(CN2CCOCC2)cc1 | -112.2*
Fc1ccc(/C=N/Nc2nccnc2Cl)cc1 | -120.5*
Cc1nnc(NC(=O)c2ccc(Br)cc2)s1 | -96.2*
COc1ccc(-c2cc3c(nn2)-c2ccccc2C3=O)cc1 | 98.4
COc1cc(/C=N/Nc2nc3ccccc3o2)cc(OC)c1O | -86.2*
COc1cccc(-c2ccc3c(N)c(C(=O)NC4CC4)sc3n2)c1 | -76.4*
COc1ccccc1C(=O)Nc1ccc2c(c1)nc(CCNC(=O)c1ccco1)n2C | -294.7*
C/C(=N\N1C(=O)c2ccccc2NC1c1ccco1)c1ccccc1O (stereo not given) | 59.2
O=C(NCCCN1CCOCC1)c1sc2cc(F)ccc2c1Cl | -61.9*
CCN(CC)S(=O)(=O)c1ccc(N/N=C(\C)c2ccc(OC)cc2O)nc1 | 78.2
Oc1ccc(N=Nc2c(O)ccc3ccccc23)cc1 | -97.6*
CC(NC(=O)CCc1nnc(-c2ccc(-c3ccccc3)cc2)o1)c1nccs1 (stereo not given) | 89.4
Cc1ccc(/C(C#N)=C\c2ccc(N3CCOCC3)o2)cc1 | -312.5*
CC(=O)C1=NOC(CNc2ncc(C(F)(F)F)cc2Cl)C1 (stereo not given) | -85.7*
SMILES | aSyn UTR act
O=C(Nc1cc(Br)ccc1O)c1cc(-c2ccco2)on1 | -133.5*
CC(C)(C)c1ccc(Oc2ccc(NC(=O)c3ccccc3C(=O)O)cn2)cc1 | 85.7
COc1cc(C=O)ccc1OCc1cccc(Br)c1 | -151.6*
CC(=O)c1ccc(NC(=S)NCc2ccco2)cc1 | -66.7*
Cc1ccc(C(=O)c2cc([N+](=O)[O-])ccc2N2CCCCC2)cc1 | 81.1
CCc1ccc(NC(=O)c2ccc3ncsc3c2)cc1 | -155.2*
CCOC(=O)C(C#N)c1ccccn1 (stereo not given) | -69.6*
O=C(Nc1ccc(Br)cc1)c1ccc2ncsc2c1 | -127.9*
O=C(Nc1ccc2c(c1)OCCO2)c1cccc(S(=O)(=O)N2CCOCC2)c1 | -87.8*
Nc1nnc(C(=O)c2ccccc2N)s1 | -123.1*
COc1cc2c(cc1OC)C(C)N(C(=O)c1cc(Cl)nc(Cl)c1)CC2 (stereo not given) | -105.1*
CCOC(=O)c1cc(-c2ccc(N)cc2)sc1N | -76.2*
Cc1nc2ccccc2c(=O)n1/N=C/c1ccccc1F | -101.5*
CCC(C)[C@H](NC(=O)N1CC(=O)Nc2ccccc21)C(=O)Nc1ccccc1C (stereo not given in full) | -94.9*
CC1CCCCN1C(=O)CSc1nnc(-c2ccc(Cl)s2)o1 (stereo not given) | -69.4*
COc1cc(/C=C/C(=O)NC(=O)c2ccccc2O)ccc1O | -160.5*
Cc1nnc(N/N=C\c2ccc(-c3ccccc3[N+](=O)[O-])o2)n1N | -75.0*
CC(C)(C)c1cc(NC(=O)c2cccs2)no1 | -76.5*
O=C1c2ccccc2C(=O)N1CCOc1ccccc1Br | -71.4*
CCOC(=O)c1sc(=NC(=O)c2ccc(F)cc2)n(C)c1C | -103.9*
COc1ccc(NC(=O)N2CCCC(c3nc(-c4ccc(C(C)C)cc4)no3)C2)cc1 (stereo not given) | -163.5*
C=CCNC(=O)c1nc2ccccc2s1 | -161.2*
S=C(NCCc1ccccc1)NN=C1CCCCCC1 | -159.2*
